From PubChem BioAssay AID435022 (Sanford-Burnham Center for Chemical Genomics, 2010)
Hit rate of the full screen: of about 330,000 compounds, about 1,100 (0.33%) were called active. The list comes from a sample in which actives are over-represented; it also holds similar structures and randomly drawn compounds. Unmarked numbers belong to inactive results. No stated cut-off is given here; in the data, active means inhibition above about 35%; inactive means the rest.

assay: inhibitors of PMA/ionomycin-induced NF-kB reporter, 697 cells, primary screen, B-cell NF-kB inhibitor project, cell-based, luminescence, uHTS (AID 435022); conditions: 697 B-cell NF-kB luciferase reporter, 16 h, at 4 µM, hits give high values

SMILES	inhibition
CC(Sc1nc2c([nH]c3ccccc32)c(=O)n1C)c1ccccc1 (stereo not given)	-2.36%
Cc1cc(C(F)(F)F)nc(SCC(=O)Nc2nccs2)n1	-18.2%
Cc1cc(C)nc(N2CCC(C(=O)Nc3ccc4c(c3)OCCO4)CC2)n1	-5.99%
Cc1cc(C(=O)O)c(S(C)(=O)=O)s1	4.07%
CCC(C)(C(=O)Nc1ccccc1C)N(C(=O)CNC(C)=O)c1ccc(C)cc1 (stereo not given)	14.7%
Cc1cc(C(=O)CSc2nc(N)cc(=O)[nH]2)c(C)n1-c1cccc(F)c1	-32.2%
CCCCC(CC)CNC(=O)C(=O)C1C(=O)Nc2ccccc21 (stereo not given)	13.5%
CCN(CCCNC(=O)c1ccc2c(c1)NC(=O)CN2C)c1cccc(C)c1	-19.3%
COc1cc(N=Cc2c(O)[nH]c3ccccc23)cc(OC)c1OC	45.5% (active)
O=C(Cc1ccccc1)N1CCN(S(=O)(=O)c2ccc([N+](=O)[O-])cc2)CC1	4.38%
CCOC(=O)C1CCN(C(=O)C2CCCN(S(=O)(=O)c3ccc(OC)c(Cl)c3)C2)CC1 (stereo not given)	-44.7%
CCOc1ccc(C(=O)Nc2cc(Cl)ccc2-n2cncn2)cc1OC	14%
CC(C)(C)c1ccc(OC2=CS(=O)(=O)c3ccccc32)cc1	-29.9%
Cn1c(=O)n(C)c2cc(C(=O)Nc3ccc4c(c3)OCO4)ccc21	37.8% (active)
COc1ccccc1OCc1nnc(SCC(N)=O)n1-c1ccccc1	-18.9%
O=C(C(NS(=O)(=O)c1cccc2nsnc12)c1ccccc1)N1CCN(c2ccccc2)CC1 (stereo not given)	-0.239%
Cc1ccc(Cn2c(SCC(=O)N/N=C/c3ccccc3OCC(=O)O)nc3ccccc32)cc1	3.74%
O=C(O)CCn1c(O)c(C=C2N=c3ccccc3=N2)sc1=S	55.2% (active)
CN(C)C(=O)CCc1ccc2c3c([nH]c2c1)[C@]1(CCC2CCCC2)[C@@H](C(=O)N2CCOCC2)C[C@H](CC(=O)NCc2ccco2)C(=O)N1CC3	13.5%
O=C(Nc1ccc2c(c1)OCO2)C1CC(c2c(F)cccc2Cl)=NO1 (stereo not given)	10.7%
COc1ccc(CNC(=O)Cc2ccc(-c3ccccc3)cc2)cc1OC	8.2%
Cc1cccc(C(=O)Nc2ccc(C(=O)/C=C/c3cccs3)cc2)c1	6.21%
CCCC(C)NC(=O)C1CCN(C(=O)C2CC(=O)N(c3ccc(C)cc3)C2)CC1 (stereo not given)	10.2%
COc1ccc(CNC(=O)C2CCCC2)cc1	9.55%
CN(C)c1ccc(-n2cccc2/C=N/n2cnnc2)cc1	-4.94%
CCOC(=O)c1cc2c(=O)n3ccccc3nc2n(CC(C)C)c1=NC(=O)c1c(-c2c(F)cccc2Cl)noc1C	36.5% (active)
CCOc1cc(C(=O)N2CCc3cc(OC)c(OC)cc3C2)ccc1OC(F)F	39.7% (active)
Cc1ccnc2nc(C(=O)OCC(=O)N(CC(C)C)CC(C)C)nn12	6.38%

SMILES	inhibition
COC(=O)/C(C#N)=C/c1occc1C	5.66%
CN=c1scc(-c2cc(OC)ccc2OC)n1/N=C/c1c(C)[nH]c2ccccc12	-18%
CNc1ccc([N+](=O)[O-])cc1C(=O)O	-7.67%
COc1ccc(CNC(=O)[C@@H]2CC=C[C@@H]3CCN(C4CC4)C(=O)[C@@H]32)cc1	37.2% (active)
O=C(Cn1cnc2ccccc2c1=O)NNC(=O)c1ccccc1F	1.67%
CCOC(=O)C1=C(O)/C(=C/c2cc(C)n(-c3ccccc3)c2C)N=C1C	-12.5%
Cc1cccc(C(=O)Nc2ccc(Oc3cnccn3)cc2)c1	-6.59%
CCCCc1nnc(NC(=O)CSc2nc(N)cc(=O)[nH]2)s1	13.3%
O=C(Nc1ccc(C(F)(F)F)cc1)c1cccc(-n2cnnn2)c1	-26.7%
CC(C)(C)C(=O)NCCCNc1ccc([N+](=O)[O-])cc1	14.1%
C=CCN1C(=NC(=O)COc2ccccc2)SC2CS(=O)(=O)CC21 (stereo not given)	-20.6%
O=C(C1CCC1)N1CCc2cc(S(=O)(=O)NCc3cccnc3)ccc21	-30.3%
CCN(CCCNC(=O)CSc1cc(=O)n(C)c2cc(Cl)ccc12)Cc1ccccc1	2.99%
O=C(O)C1=C[C@H](c2cccs2)C[C@H](OCCCCO)O1	27.6%
C[C@@]12C(=O)N(c3cccc(Br)c3)C(=O)N1[C@H](c1ccc(Cl)cc1)[C@@H]1C(=O)N(C3CCCCC3)C(=O)[C@@H]12	-15.6%
COc1ccc(C(=O)n2nc(-c3ccc(Cl)cc3)nc2N)cc1OC	39.3% (active)
CCCn1c(=NC(C)=O)c(C(=O)OCC)cc2c(=O)n3ccccc3nc21	4.14%
CCNC(=O)CCc1nc(-c2ccc(C(C)(C)C)cc2)no1	87.2% (active)
COc1ccc(C(=O)n2nc(-c3ccc(C)cc3)nc2N)cc1OC	7.38%
C[C@@H]1C[C@@H]2O[C@H]2/C=C\C=C\C(=O)Cc2c(Cl)c(O)cc(O)c2C(=O)O1	83.8% (active)
COc1ccc(C(=O)NC2CC(C)(C)Cc3c2cnn3-c2ccccc2C)o1 (stereo not given)	4.57%
COc1ccc(NC(=O)CSc2nc(SC)ns2)c(OC)c1	-40%
Cn1c(CCc2ccccc2)nnc1SCC(N)=O	-1.05%
O=S1(=O)N=C(N(CCO)/N=C/c2ccccc2F)c2ccccc21	11.3%
CC1(C)Oc2ccc3ccc(=O)oc3c2/C(=N/O)C1=O	-15.2%
COc1ccc(CNC(=O)C2CCN(S(C)(=O)=O)CC2)cc1	3.89%
O=C(NCc1ccccc1CN1CCCC1)C1CCN(S(=O)(=O)c2ccc(Cl)cc2)CC1	-7.16%
